Hit rate of the full screen: of about 48,000 compounds, about 13,000 (27%) showed an effect of 50% or more. The list shows a part of the results.

The experiment has as its system Wolbachia pipientis. The experiment is described as follows: Anti-Wolbachia Cell-Based Screen. The settings on record: 5 µM. It counts as functional. The arrangement: scale not given: in the data most compounds retested in dose-response had high values.
As for `Cc1cccc(-c2noc([C@@H]3C[C@@H](O)CN3C)n2)c1`, the “Percent Effect” value came out at -0.5094%. As to `Cc1ccc(NC2CCN(C(=O)c3ccc(Cl)o3)CC2)nn1`, the “Percent Effect” value was -2.526%. In the case of `CCC(NC(N)=O)c1ccccc1OCC(=O)N1CCCC1` (stereo unspecified), the “Percent Effect” value worked out at -5.34%. The same measure for `CN1CCN(C(=O)CCCc2ccccn2)c2ccc(F)cc21`: -53.44%. The same measure for `Cc1ccc(CN2CCOC3(CCN(C(=O)N4CCCC4)CC3)C2)cc1.O=C(O)C(F)(F)F`: -8.825%; for `CN(C)[C@@H]1CN(Cc2ccccc2O)C[C@H]1c1cn(C)c2ccccc12.Cl`: 136.4%; for `COc1ccc2[nH]cc(C(=O)N3C[C@@H](O)[C@H](N4CCOCC4)C3)c2c1`: 129.4%. With `Cc1ccc(N2C[C@H](C(=O)NCC3CC3)[C@@H]3CCO[C@@H]3C2)nn1.O=C(O)C(F)(F)F` the figure was 0.6774%; with `CNS(=O)(=O)CC(=O)N1CCC(c2ccc(F)c(F)c2)CC1`, -2.799%; with `COCCNS(=O)(=O)c1ccc(Cl)c(C(=O)N(C)Cc2sccc2C)c1`, 1.059%. `COCc1cc(CNC(=O)c2c(C)cc(C)[nH]c2=O)n[nH]1`: the “Percent Effect” value is on record as -6.309%. The same measure for `N#Cc1ccc(OC2CCN(C(=O)c3ccccc3Cl)CC2)nc1`: -3.988%; for `CCN(CC1CN(CCc2ccccn2)CCO1)c1cccnn1` (stereo unspecified): -0.8374%. With `O=C1OCCN1Cc1cc(C(F)(F)F)ccc1F` the figure was -10.76%. With `Cc1cnn(CC2CN(Cc3nc(C)c4ccccc4n3)CCO2)c1` (stereo unspecified) the figure was 114.4%; with `CCOc1ccc(C#N)cc1NCC(=O)NC(=O)Nc1ccccc1`, 91.19%. Turning to `Cc1cc(C(=O)N2C[C@H]3CC[C@@H]2CN(Cc2ccccn2)C3)nc(N)n1`, the “Percent Effect” value stood at 2.343%. With `CC(C)c1nccn1C1CCCN(C(=O)c2cccc3c2OCO3)C1` (stereo unspecified) the figure was -5.15%; with `Cc1cc(C)n(CC2CCCN2C(=O)Cc2cn3ccccc3n2)n1` (stereo unspecified), 13.26%; with `c1csc(CN2CC[C@H]3O[C@@H](COCC4CC4)CC[C@H]32)c1`, -24.01%. With `Cc1ccsc1CN1CCCC(CNC(=O)c2ccc(N)nc2)C1` (stereo unspecified) the figure was 1.774%; with `Cc1ccsc1CN(CCN(C)C)C(=O)c1ccc(C#N)nc1`, -1.147%; with `Cc1c(S(=O)(=O)N2CCCCC2c2nnc(-c3cccs3)o2)cnn1C` (stereo unspecified), 114.5%. The same measure for `NC(=O)c1nc(COc2ccc3c(c2)OCO3)no1`: 26.77%.

Take `Cc1noc(C2CCCN(C(=O)c3scnc3Cl)C2)n1` (stereo unspecified): the “Percent Effect” value is 3.125%. With `CCC[C@@H]1CN(C(=O)c2cnc3ccccc3c2)C[C@H]1NS(C)(=O)=O` the figure was -44.49%.

Turning to `CCc1nn(C)c(Cl)c1CN1CCN(c2ccc(C(N)=O)cn2)CC1`, the “Percent Effect” value is -7.307%. The same measure for `Cc1csc2c(=O)n(CCN3CCC(c4ccccc4)CC3)cnc12`: 21.54%; for `Cc1ncc(CNc2ccc(C(=O)NCc3ccco3)cc2C)s1`: -10.56%; for `CCN(C)S(=O)(=O)N1C[C@@H]2CC[C@H](C1)N(Cc1cscn1)C2=O`: -57.82%.

For `COCCN(C(=O)c1ccccn1)c1nc2c(s1)CCc1c-2cnn1C`, the “Percent Effect” value worked out at 88.66%. The same measure for `CCc1cnc(N2C[C@H]3CCCC(N(C)Cc4ccccn4)[C@H]3C2)nc1` (stereo partly specified): -24.97%; for `Cc1cc(CNC(=O)CCc2c(C)nc3cc(O)nn3c2C)no1`: 92.65%. In the case of `CCCc1nnsc1C(=O)N1CCN(CC(O)c2ccco2)CC1.Cl` (stereo unspecified), the “Percent Effect” value is listed as -2.42%. With `Cc1cnccc1-n1nc(C(C)C)nc1CCc1cnccn1` the figure was -10.93%; with `CC(c1cccnc1)N1CCN(C(=O)NCc2cnn(C)c2)CC1` (stereo unspecified), -9.128%; with `CC1(Cc2ccc3c(c2)OCO3)CCCN(S(=O)(=O)N2CCOCC2)C1` (stereo unspecified), -4.077%. The same measure for `N#Cc1cn(C2CC2)c(=O)n(Cc2ncc(-c3cccs3)o2)c1=O`: 18.42%; for `O=C(c1ccsc1)N1C[C@@H]2CCN(C(=O)c3cscn3)[C@@H]2C1`: 98.94%. The same measure for `CN(C)C(=O)c1c[nH]nc1C1CCN(S(=O)(=O)c2ccc(Cl)cc2)CC1`: 131.9%; for `Cc1cccc(CN2CC[C@H]3OCC[C@@]3(C(=O)N3CCOCC3)C2)n1`: 83.3%; for `CC(=O)N1CCC(NS(=O)(=O)c2cccnc2)CC1`: 4.265%. With `O=C(C1CC1)N1CCC(Nc2nc(O)cc(-c3ccsc3)n2)CC1`, the “Percent Effect” value came out at 99.22%.

For the compound `O=C(Cc1ccc2c(c1)OCC2)Nc1nc(C(F)(F)F)n[nH]1`, the “Percent Effect” value came to 131.9%. The same measure for `O=C(CCNCC(F)(F)F)N1CCC(Nc2cccnn2)CC1`: -5.357%; for `O=C(c1ccccc1)N1C[C@@H]2CC[C@H](C1)N(Cc1cc(F)ccc1Cl)C2`: -19.41%; for `COCCN(Cc1ccoc1)C(=O)CSc1ccc(F)cc1`: 117.6%. On to `Cc1cn(Cc2ccc(F)c(F)c2)nc1N`, for which the “Percent Effect” value is reported as 106.9%.

For `CCn1cc(NC(=O)C2CCN(Cc3noc(C4CC4)n3)CC2)cn1`, the “Percent Effect” value is on record as 113.1%.

Take `O=C(C1CC1)N1CCC(C(=O)N2CCC(c3ccc(F)cc3)C2)CC1` (stereo unspecified): the “Percent Effect” value is reported as -1.259%. Turning to `CCNC(=O)N1CCC(Cc2cccc(C(N)=O)c2)C1` (stereo unspecified), the “Percent Effect” value was 4.026%.

Source of the values: ChEMBL document CHEMBL3988442, “University of Dundee, Small-Polar-MMV Screening Library” (2021).
